Records with an inconclusive call do not appear. Calls of active or inactive are those of the source. The calls were made as follows: active = hit-call score of the fitted dose curve at least 0.9, where 1 is the maximum; inconclusive = response in the unintended direction; inactive = score below 0.9.
experiment: ATG_M_06_TRANS: Attagene TRANS-FACTORIAL HepG2 Assay for M06 Transcription Factor (Internal Marker) (AID 2282983); settings: HepG2 Attagene TRANS M06 internal marker reporter;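 as to AC50: potency for rise in reporter mRNA above DMSO baseline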
Method: ATG_TRANS is a cell-based, multiplexed-readout assay that uses HepG2, a human liver cell line, with measurements taken at 24 hours after chemical dosing in a 24-well plate.ATG_M_06_TRANS is one of 30 assay component(s) measured or calculated from the ATG_TRANS assay. It is designed to make measurements of mRNA induction, a form of inducible reporter, as detected with fluorescence intensity signals by Reverse transcription polymerase chain reaction (RT-PCR) and Capillary electrophoresis technology.Data from the assay component ATG_M_06_TRANS was analyzed into 1 assay endpoint. This assay endpoint, ATG_M_06_TRANS, was analyzed in the positive analysis fitting direction relative to DMSO as the negative control and baseline of activity. Using a type of inducible reporter, measures of mRNA for gain-of-signal activity can be used to understand the background control at the transcription factor-level as they relate to the gene . Furthermore, this assay endpoint can be referred to as a secondary readout, because this assay has produced multiple assay endpoints where this one serves a background control function. To generalize the intended target to other relatable targets, this assay endpoint is annotated to the background measurement intended target family, where the subfamily is internal marker.
Human liver HepG2 cells are transiently transfected with multiple reporter transcription units (MRTUs) in 6-well plates using FuGene 6 reagent (Roche; 3 ml FuGene/1 mg DNA). The MRTU constructs are regulated by a cis-regulating element (promoter). […] A major difference between the CIS and TRANS system is that in CIS activities of endogenous TFs are measured, whereas the TRANS assay evaluates changes in activities of exogenous, chimeric NR-Gal4 proteins. […] At the end of 24 hour incubation, total RNA was isolated using TriZol reagent (Invitrogen). The isolated RNA is then reverse-transcribed using oligo(dT) primer and Mo-MLV reverse transcriptase (Invitrogen) with DNAse I (Ambion) treatment for 30 min. The one-tenth of the produced cDNA was amplified by PCR using Taq DNA polymerase (Invitrogen) and two reporter sequence-specific primers. The PCR products were fluorescently labeled by primer extension with 6-arboxyfluorescein (6-FAM) 5'-labeled reporter sequence-specific primer (2 min at 95 C, 20 s at 68 C and 10 min at 72 C) and these products were digested with 5U of HpaI (New England Biolabs) for 2h at 37 C. The fragments were purified using Qiaquick PCR columns (Qiagen), analyzed on an ABI 3130xL genetic analyzer (Applied Biosystems) with peak positions identified by using a set of X-rhodamine (ROX)-labeled MapMarker1000 molecular weight standards (BioVentures). The raw capillary electrophoresis data was processed using Attagraph software (Attagene).

SMILES	outcome	AC50
CC(C)=CCC/C(C)=C\C#N	inactive	
C[Si](C)(CCCN)O[Si](C)(C)CCCN	inactive	
Cc1cc(=O)n(-c2ccccc2)n1C	inactive	
N#CCc1ccc(Cl)cc1Cl	inactive	
Cc1ccc(C2OC[C@@H]3OC(c4ccc(C)cc4)O[C@H]([C@H](O)CO)[C@@H]3O2)cc1 (stereo not given in full)	inactive	
COc1c2ccoc2cc2oc(=O)ccc12	inactive	
COC(=O)c1ccccc1OC	inactive	
CC(=O)OCC(C)OC(C)=O (stereo not given)	inactive	
COCC(C)N (stereo not given)	inactive	
COC(F)(F)C(F)(C(F)(F)F)C(F)(F)F	inactive	
CC(C)CCCC(C)CC=O (stereo not given)	inactive	
COC(=O)/C=C/C(C)=C\C=C\C(C)=C\C=C\C=C(C)\C=C\C=C(C)\C=C\C(=O)O	inactive	
Cc1cc(C)c(C)c(O)c1	inactive	
O=C1CCCCCN1SSN1CCCCCC1=O	inactive	
CCCCCC(C)O (stereo not given)	inactive	
Cc1cnc(NC(=O)C2=C(O)c3ccccc3S(=O)(=O)N2C)s1	inactive	
O=C(c1ccccc1)C1CCC1	inactive	
CC(=O)CC(N)=O	inactive	
CC(=O)OCc1ccco1	inactive	
COc1ccc(NC(C)=O)cc1N	inactive	

SMILES	outcome	AC50
CC(C)c1ccc2c(c1)CC[C@H]1[C@](C)(CN)CCC[C@]21C		5.45 µM (active)
CC(C)(C)c1n[nH]c(=O)n(N)c1=O	inactive	
CCCCCCCC/C=C\CCCCCCCC(=O)O	inactive	
Cc1ccc2c(c1)C(=O)c1ccccc1C2=O	inactive	
O=C1Nc2ccccc2C1(c1ccc(O)cc1)c1ccc(O)cc1	inactive	
CN(C)c1ccc(C(=N)c2ccc(N(C)C)cc2)cc1	inactive	
CC(CC=O)CCCC(C)(C)O (stereo not given)	inactive	
COC(=O)c1sccc1S(N)(=O)=O	inactive	
CC(C)(C)c1ccc(-c2ccc(C(C)(C)C)cc2)cc1	inactive	
CC(=O)Nc1nnc(S(N)(=O)=O)s1	inactive	
CN(C)c1ccc(N=Nc2ccccc2C(=O)O)cc1	inactive	
O=C1CCC(=O)N1Cl	inactive	
C[C@]12C=CC(=O)C=C1CC[C@@H]1[C@@H]2[C@@H](O)C[C@@]2(C)[C@H]1CC[C@]2(O)C(=O)CO	inactive	
Cn1c(=O)[nH]c2ncn(C)c2c1=O	inactive	
O=C(c1ccc(O)cc1)c1ccc(O)cc1O	inactive	
NC(CO)(CO)CO	inactive	
O=c1c2ccccc2nnn1CCl	inactive	
O=S(=O)(O)c1cc(S(=O)(=O)O)c2ccc3c(S(=O)(=O)O)cc(S(=O)(=O)O)c4ccc1c2c43	inactive	
C[Si](C)O[Si](C)(C)O[Si](C)(C)O[Si](C)C	inactive	
O=P(O)(O)Oc1ccccc1	inactive	

From PubChem BioAssay (EPA / NIEHS)
